# In the supplement of paper PMC8728848:
# Many of the other results were omitted from the sample, so the strongest signals are more common in it than they were.
# Tests used:
# Test in all cases: glycan array binding signal (z-score within array); higher = stronger binding
# Settings in all cases: glycan notation: IUPAC condensed, linker removed
# [1] = biological target: Fuc(a1-2)Gal(b1-3)GalNAc(a1-3)[Fuc(a1-2)]Gal(b1-4)Glc
# Outline: (§1)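 Arrays were curated from the Consortium for Functional Glycomics database, 3228 in total, and kept only where the protein sequence was available. Binding is expressed as a within-array Z-score. This score was averaged across arrays of the same protein sequence at different concentrations or buffers and across linkers, and negative values can be read as non-binding.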
# [2] = biological target: Fuc(a1-2)Gal(b1-3)GalNAc(b1-4)[Neu5Ac(a2-3)]Gal(b1-4)Glc
# Outline: as §1
# [3] = biological target: Fuc(a1-2)Gal(b1-3)GlcNAc(b1-3)Gal(b1-4)Glc
# Outline: as §1
# [4] = biological target: Fuc(a1-2)Gal(b1-4)GlcNAc(b1-3)[Fuc(a1-2)Gal(b1-4)GlcNAc(b1-6)]GalNAc
# Outline: as §1
# [5] = biological target: Fuc(a1-2)Gal(b1-4)GlcNAc(b1-6)GalNAc
# Outline: as §1
# [6] = biological target: Fuc(a1-2)Gal(b1-4)[Fuc(a1-3)]GalNAc(b1-3)Gal(b1-4)[Fuc(a1-3)]GlcNAc
# Outline: as §1
# Fuc(a1-2)GlcNAc = biological target: Fuc(a1-2)GlcNAc
# Outline: as §1
# [7] = biological target: Fuc(a1-2)[Gal(a1-3)]Gal(b1-3)GlcNAc
# Outline: as §1
# [8] = biological target: Fuc(a1-2)[Gal(a1-3)]Gal(b1-4)Glc
# Outline: as §1
# Gal(a1-3)Gal(b1-4)GlcNAc = biological target: Gal(a1-3)Gal(b1-4)GlcNAc
# Outline: as §1
# Gal(a1-6)Glc = biological target: Gal(a1-6)Glc
# Outline: as §1
# [9] = biological target: Gal(b1-3)GalNAc(a1-3)[Fuc(a1-2)]Gal(b1-4)Glc
# Outline: as §1
# [10] = biological target: Gal(b1-3)GalNAc(b1-3)Gal(b1-4)Glc
# Outline: as §1
# [11] = biological target: Gal(b1-3)[Fuc(a1-4)]GlcNAc(b1-3)Gal(b1-3)[Fuc(a1-4)]GlcNAc
# Outline: as §1
# [12] = biological target: Gal(b1-3)[Fuc(a1-4)]GlcNAc(b1-6)GalNAc
# Outline: as §1
# [13] = biological target: Gal(b1-4)GlcNAc(b1-2)Man(a1-3)[GlcNAc(b1-4)][Gal(b1-4)GlcNAc(b1-2)Man(a1-6)]Man(b1-4)GlcNAc(b1-4)GlcNAc
# Outline: as §1
# [14] = biological target: Gal(b1-4)GlcNAc(b1-2)Man(a1-6)Man(b1-4)GlcNAc(b1-4)GlcNAc
# Outline: as §1
# [15] = biological target: Gal(b1-4)GlcNAc(b1-3)Gal(b1-4)GlcNAc(b1-3)Gal(b1-4)GlcNAc(b1-3)Gal(b1-4)GlcNAc(b1-3)Gal(b1-4)GlcNAc(b1-2)Man(a1-3)[Gal(b1-4)GlcNAc(b1-3)Gal(b1-4)GlcNAc(b1-3)Gal(b1-4)GlcNAc(b1-3)Gal(b1-4)GlcNAc(b1-3)Gal(b1-4)GlcNAc(b1-2)Man(a1-6)]Man(b1-4)GlcNAc(b1-4)[Fuc(a1-6)]GlcNAc
# Outline: as §1
# [16] = biological target: Gal(b1-4)GlcNAc(b1-3)Gal(b1-4)GlcNAc(b1-3)[Gal(b1-4)GlcNAc(b1-3)Gal(b1-4)GlcNAc(b1-6)]GalNAc
# Outline: as §1
# Gal3S(b1-4)Glc = biological target: Gal3S(b1-4)Glc
# Outline: as §1
# [17] = biological target: Gal3S(b1-4)[Fuc(a1-3)]GlcNAc
# Outline: as §1
# [18] = biological target: Gal3S(b1-4)[Fuc(a1-3)]GlcNAc6S
# Outline: as §1
# Gal3S6S(b1-4)GlcNAc6S = biological target: Gal3S6S(b1-4)GlcNAc6S
# Outline: as §1
# Gal6S(b1-4)GlcNAc6S = biological target: Gal6S(b1-4)GlcNAc6S
# Outline: as §1
# GalNAc(b1-3)GalNAc = biological target: GalNAc(b1-3)GalNAc
# Outline: as §1
# GalNAc(b1-4)Gal(b1-4)Glc = biological target: GalNAc(b1-4)Gal(b1-4)Glc
# Outline: as §1
# GalNAc(b1-4)GlcNAc = biological target: GalNAc(b1-4)GlcNAc
# Outline: as §1
# [19] = biological target: GalNAc(b1-4)GlcNAc(b1-3)GalNAc(b1-4)GlcNAc
# Outline: as §1
# [20] = biological target: GlcA3S(b1-3)Gal(b1-4)GlcNAc(b1-3)Gal(b1-4)Glc
# Outline: as §1
# [21] = biological target: GlcNAc(a1-4)Gal(b1-4)GlcNAc
# Outline: as §1
# [22] = biological target: GlcNAc(a1-4)Gal(b1-4)GlcNAc(b1-3)Gal(b1-4)GlcNAc
# Outline: as §1
# [23] = biological target: GlcNAc(a1-4)Gal(b1-4)GlcNAc(b1-3)Gal(b1-4)GlcNAc(b1-3)Gal(b1-4)GlcNAc
# Outline: as §1
# [24] = biological target: GlcNAc(b1-2)Man(a1-3)[GlcNAc(b1-2)Man(a1-6)]Man(b1-4)GlcNAc(b1-4)GlcNAc
# Outline: as §1
# [25] = biological target: GlcNAc(b1-3)Gal(b1-4)GlcNAc(b1-3)Gal(b1-4)GlcNAc(b1-2)[GlcNAc(b1-3)Gal(b1-4)GlcNAc(b1-3)Gal(b1-4)GlcNAc(b1-6)]Man(a1-6)[GlcNAc(b1-3)Gal(b1-4)GlcNAc(b1-3)Gal(b1-4)GlcNAc(b1-2)Man(a1-3)]Man(b1-4)GlcNAc(b1-4)[Fuc(a1-6)]GlcNAc
# Outline: as §1
# [26] = biological target: GlcNAc(b1-3)Gal(b1-4)GlcNAc(b1-6)[Gal(b1-3)]GalNAc
# Outline: as §1
# GlcNAc(b1-4)GlcNAc = biological target: GlcNAc(b1-4)GlcNAc
# Outline: as §1
# [27] = biological target: GlcNAc(b1-4)GlcNAc(b1-4)GlcNAc
# Outline: as §1
# [28] = biological target: GlcNAc(b1-4)GlcNAc(b1-4)GlcNAc(b1-4)GlcNAc(b1-4)GlcNAc
# Outline: as §1
# [29] = biological target: GlcNAc(b1-4)GlcNAc(b1-4)GlcNAc(b1-4)GlcNAc(b1-4)GlcNAc(b1-4)GlcNAc
# Outline: as §1
# [30] = biological target: Man(a1-2)Man(a1-3)[Man(a1-3)[Man(a1-6)]Man(a1-6)]Man(b1-4)GlcNAc(b1-4)GlcNAc
# Outline: as §1
# [31] = biological target: Neu5Ac(a2-3)Gal(b1-3)GlcNAc(b1-2)Man
# Outline: as §1
# [32] = biological target: Neu5Ac(a2-3)Gal(b1-3)GlcNAc6S
# Outline: as §1
# [33] = biological target: Neu5Ac(a2-3)Gal(b1-4)GlcNAc
# Outline: as §1
# [34] = biological target: Neu5Ac(a2-3)Gal(b1-4)[Fuc(a1-3)]GlcNAc
# Outline: as §1
# [35] = biological target: Neu5Ac(a2-3)Gal6S(b1-4)GlcNAc
# Outline: as §1
# [36] = biological target: Neu5Ac(a2-6)Gal(b1-4)GlcNAc(b1-2)Man(a1-6)[Gal(b1-4)GlcNAc(b1-2)Man(a1-3)]Man(b1-4)GlcNAc(b1-4)GlcNAc
# Outline: as §1
# [37] = biological target: Neu5Ac(a2-6)Gal(b1-4)GlcNAc(b1-3)Gal(b1-4)GlcNAc
# Outline: as §1
# [38] = biological target: Neu5Ac(a2-6)GlcNAc(b1-4)GlcNAc(b1-4)GlcNAc
# Outline: as §1
# [39] = biological target: Neu5Ac9Ac(a2-3)Gal(b1-4)GlcNAc
# Outline: as §1
binder,measurement,setting,value
"AAA (Anguilla anguilla), Q7SIC1 (protein) VIPEGYTQENVAVRGKATQSAQLRGEHAANSEASNAIDGNRDSNFYHGSCTHSSGQANPWWRVDLLQVYTITSVTITNRGDCCGERISGAEINIGQHLASNGVNNPECSVIGSMATGETKTFHCPAPMIGRYVVTYLPTSESLHLCEVEVNVDKPAAA",glycan array binding signal (z-score),[1],-0.257
same,glycan array binding signal (z-score),[2],-0.193
same,glycan array binding signal (z-score),[3],-0.189
same,glycan array binding signal (z-score),[4],-0.001
same,glycan array binding signal (z-score),[5],0.002
same,glycan array binding signal (z-score),[6],-0.583
same,glycan array binding signal (z-score),Fuc(a1-2)GlcNAc,8.41
same,glycan array binding signal (z-score),[7],0.046
same,glycan array binding signal (z-score),[8],-0.037
same,glycan array binding signal (z-score),Gal(a1-3)Gal(b1-4)GlcNAc,-0.169
same,glycan array binding signal (z-score),Gal(a1-6)Glc,-0.097
same,glycan array binding signal (z-score),[9],-0.279
same,glycan array binding signal (z-score),[10],0.237
same,glycan array binding signal (z-score),[11],0.164
same,glycan array binding signal (z-score),[12],-0.081
same,glycan array binding signal (z-score),[13],-0.238
same,glycan array binding signal (z-score),[14],-0.168
same,glycan array binding signal (z-score),[15],-0.123
same,glycan array binding signal (z-score),[16],1.43
same,glycan array binding signal (z-score),Gal3S(b1-4)Glc,-0.117
same,glycan array binding signal (z-score),[17],-0.194
same,glycan array binding signal (z-score),[18],-0.154
same,glycan array binding signal (z-score),Gal3S6S(b1-4)GlcNAc6S,-0.044
same,glycan array binding signal (z-score),Gal6S(b1-4)GlcNAc6S,-0.292
same,glycan array binding signal (z-score),GalNAc(b1-3)GalNAc,-0.16
same,glycan array binding signal (z-score),GalNAc(b1-4)Gal(b1-4)Glc,-0.076
same,glycan array binding signal (z-score),GalNAc(b1-4)GlcNAc,1.89
same,glycan array binding signal (z-score),[19],3.34
same,glycan array binding signal (z-score),[20],-0.136
same,glycan array binding signal (z-score),[21],2.3
same,glycan array binding signal (z-score),[22],1.96
same,glycan array binding signal (z-score),[23],2.29
same,glycan array binding signal (z-score),[24],-0.274
same,glycan array binding signal (z-score),[25],0.944
same,glycan array binding signal (z-score),[26],-0.298
same,glycan array binding signal (z-score),GlcNAc(b1-4)GlcNAc,2.2
same,glycan array binding signal (z-score),[27],5.55
same,glycan array binding signal (z-score),[28],7.88
same,glycan array binding signal (z-score),[29],6.77
same,glycan array binding signal (z-score),[30],-0.106
same,glycan array binding signal (z-score),[31],-0.023
same,glycan array binding signal (z-score),[32],0.003
same,glycan array binding signal (z-score),[33],-0.086
same,glycan array binding signal (z-score),[34],-0.098
same,glycan array binding signal (z-score),[35],-0.179
same,glycan array binding signal (z-score),[36],-0.183
same,glycan array binding signal (z-score),[37],-0.202
same,glycan array binding signal (z-score),[38],2.46
same,glycan array binding signal (z-score),[39],-0.102
